Experimental findings from the supplement of paper PMC6555819 are described below.

For this assay, the system named is VDR:RXRa (NR concentration 270 nM, RXRa partner concentration 90 nM). Briefly: PBM binding z-score (relative to random genomic background probes); higher = stronger binding; sequences stand for … in GC…GCGATTGACAGCGTAGAATGAAGG
How it is done:
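Protein-binding microarray (Agilent 4x180K custom design, double-stranded 60-nt probes: 5' GC cap, 34-nt variable region, 24-nt constant primer region; full probe sequence given). Purified or IVT nuclear receptor:RXRα heterodimers (3:1 NR:RXRα, mostly 270:90 nM) or homodimers were incubated for 1 h in PBS with 2% milk and no ligand, then detected with Alexa488 antibodies. Fluorescence from o1-orientation probes (~5 replicates averaged) was converted to z-scores against 500 random hg19 background probes. Variable regions are seed direct-repeat (DR0–DR5) sites, all their single-nucleotide variants and half-site ablations.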
For the sequence TCTCGCAGGACACGAAAGGTCAGAGCTCGACATC, the PBM binding z-score turned out to be 2.89.
Take GCTGCTAGGTCAACTGATGGTCAGCTCAAGCTCG: the PBM binding z-score came out at 1.59.
Under TCATATAGGTAAATGCTAGGGGAAAGTCCGATCT stands 0.846; under ACTAGTTGGTTAGCTGAGGTCACACACAATTCGG, 4.03; under GGAACGAGGGCATTCGAGTTGATATCATGGCGAT, 3.92.
Under CAAACTACGTCAAGAGGTCAAAGTCCGCTTCCCG stands 5.03; under GCAGACAGCTGAAACGCAGGTAACTCAGGGTGGC, -0.826.
Under TTACCAAGGTGAAAGGTCCTTGATGCACGCCTTG stands 0.75; under CCTACTGGGCCATGAGGTCATTGATATCAACGTT, 4.43; under CGTCCAAGGTCATAGGATGTCAGTGAAGACAGAT, 4.77.
GCTATTAGTTAAAAGGGCAACCGAATGATTCTCG displayed a PBM binding z-score of 0.193.
The result for GCGACTGGGGCAAAGCGGGTTACCATAAGGTTGG reads 0.145; that for AATACAGGGTCACTAGGGCAGAGTAGGTACGAAT, 4.5; that for CGTCCAAGGTCGAGGTCAGTGAAAGAGACTCGAA, 3.73.
Consider CGAACTAGGTCATTGACAGGTCAGTGAATAGTAA, for which the PBM binding z-score was found to be 3.9.
Under AGAATGTGGTTACCAAAGATCAGGGAAACGCTTG stands -0.233.
Take TTACCAAGGTGAGCGGAGGTCGTTGATCCAACTC: the PBM binding z-score worked out at 3.36.
The result for CCTATTACTTGACCATAAGGGCAACCGAAGCTCG reads 0.976; that for CCTATTCGTTGACCATAAGGGCAACCGAAGCTCG, 0.983.
The result for CCGCCTGGGGCATAAGGTTACCATAAGCCAGCCC reads 0.151; that for ACTTACGGGTCAACGAGGTTATAGCACGCGTATA, 7.63.
With CCTATTAGTTGACCATATGGGCAACCGAAGCTCG, the PBM binding z-score amounted to 0.234.
CGTCCAAGGTCAAAGGTCTGTGAAGAGATGACGG displayed a PBM binding z-score of 4.54.
Under TTACCAAGGTGAAGGTCGTTTATCCCTCTGTAGA stands 1.66; under GGAACGAGGGCATTGGAGTTGATAGCATGGCGAT, 2.6; under CATATAGGGTCAGCTAGGCCAGAGTAGGGACGGC, 3.7.
Sequence CCTTACGGTTCACTCCAGGTTATAGCATCGGAGT had a PBM binding z-score of 3.4.
Under CCTCGGAGGACAACAGGAGTTCAGAGCTGCCAGA stands 1.14; under TCTCAGAGGACACGAAGGTCAGAGCTTTCCAGAG, 2.75; under CCGACTGGGGCAAGGTTACGATAACGCACAGCCA, 0.0294.
Take ATATGTAGGTTAGCTGGGGTCATTTAGACTAGGC: the PBM binding z-score amounted to 5.97.
The result for GCTTGTAGATCAAGGTCAAGAAAGACTAAGCTAA reads 2.67.
AGAATGAGGTTATACGTAGATCCGGGAAGAAAGT had a PBM binding z-score of 1.15.
The result for TCTTCTAGATCAAAGGTTAAGAAAGCCGAAGCCT reads 1.58; that for GCTAGCAGGCCATTTGCGTCACTCAATGACGGGC, -0.801; that for ATATGTAGGTTATCGGGTCATTCAGTTTGCGCAT, 5.
TCTAATTGGTCAAAGGTCACACACTCGAAATGCG: the PBM binding z-score turned out to be 5.62.
Under CCTAGCAGGCCAGGGCCACTCAAGCATTTCGCTT stands -1.03; under TTACCAAGGTGAGCTGAGGTCGTTGAGCCAACTC, 4.29; under CGAACGAGGGCATGAGTTGATATCAAATGCCGAT, 1.44.
